From PubChem BioAssay
L3MBTL1 inh – inhibitors of human L3MBTL1. Q9Y468. Potency, µM (top dose mostly 57.1 µM), actives largely listed as inhibitors. AlphaScreen L3MBTL1–H3K9me1 peptide binding. 230,000 compounds, 0.66% hits; note: nearly all actives have a fitted effect of over 60% in size
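AlphaScreen assay: L3MBTL1 (50 nM final) was preincubated 30 min at room temperature with biotinylated H3(1-15)K9me1 peptide (75 nM final), then 30 min with library compounds; streptavidin donor and nickel chelate acceptor beads (10 ug/mL final) added, 30 min dark.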
VDR inhibitor – inhibitors of human vitamin D receptor; VDR-SRC2-3 peptide fluorescence polarization, 2 h; Potency, µM, most hits filed as inhibitors; 400,000 compounds, 0.93% hits; AID 504847
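Reagent solutions, kept cold and dark, are dispensed first; compounds are then pinned in at 23 nl, plates briefly spun, and incubated 2 h at ambient temperature. Inhibition of VDR–SRC2-3 peptide binding is read by fluorescence polarization.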
PLK1 PBD inh – PLK1 (human) polo-box domain binding inhibition; P53350; Plk1 PBD binding of FITC phosphopeptide, fluorescence polarization; Potency, µM, hits mostly inhibitors; 360,000 compounds, 2.8% hits; AID 720504; note: series mostly up to about 57 µM; nearly all actives have a fitted effect of over 65% in size
JMJD2A Tudor – inhibitors of human JMJD2A Tudor domain | O75164 | AlphaScreen JMJD2A-Tudor / H3K4me3 peptide binding | Potency, µM (series often up to 114 µM), actives largely listed as inhibitors | 390,000 compounds, 4.4% hits | AID 504339; note: nearly all actives have a fitted effect of over 50% in size
HP1b chromo inh – HP1-beta chromodomain-methylated histone interaction inhibition | AID 540317 | 390,000 compounds, 0.56% hits | Potency, µM (top dose mostly 114 µM), hits mostly inhibitors | AlphaScreen HP1-beta / biotin-H3K9me3 peptide binding | P83916; note: nearly all actives have a fitted effect of over 70% in size
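HP1-beta protein (50 nM final) preincubated 30 min at room temperature with biotinylated H3(1-18)K9me3 peptide (50 nM) in PBS pH 7.4, 0.01% Tween-20, then compound added for 30 min. AlphaScreen streptavidin donor/nickel chelate acceptor beads (10 ug/mL final), 30 min dark, luminescence read.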
BAZ2B inh – BAZ2B (human) inhibition | AlphaScreen BAZ2B-H3K14Ac peptide displacement | 360,000 compounds, 4.4% hits | Potency, µM (highest dose often 114 µM), usual class: inhibitors; note: nearly all actives have a fitted effect of over 60% in size
Target sequence (Q9UIF8 whole entry, looked up): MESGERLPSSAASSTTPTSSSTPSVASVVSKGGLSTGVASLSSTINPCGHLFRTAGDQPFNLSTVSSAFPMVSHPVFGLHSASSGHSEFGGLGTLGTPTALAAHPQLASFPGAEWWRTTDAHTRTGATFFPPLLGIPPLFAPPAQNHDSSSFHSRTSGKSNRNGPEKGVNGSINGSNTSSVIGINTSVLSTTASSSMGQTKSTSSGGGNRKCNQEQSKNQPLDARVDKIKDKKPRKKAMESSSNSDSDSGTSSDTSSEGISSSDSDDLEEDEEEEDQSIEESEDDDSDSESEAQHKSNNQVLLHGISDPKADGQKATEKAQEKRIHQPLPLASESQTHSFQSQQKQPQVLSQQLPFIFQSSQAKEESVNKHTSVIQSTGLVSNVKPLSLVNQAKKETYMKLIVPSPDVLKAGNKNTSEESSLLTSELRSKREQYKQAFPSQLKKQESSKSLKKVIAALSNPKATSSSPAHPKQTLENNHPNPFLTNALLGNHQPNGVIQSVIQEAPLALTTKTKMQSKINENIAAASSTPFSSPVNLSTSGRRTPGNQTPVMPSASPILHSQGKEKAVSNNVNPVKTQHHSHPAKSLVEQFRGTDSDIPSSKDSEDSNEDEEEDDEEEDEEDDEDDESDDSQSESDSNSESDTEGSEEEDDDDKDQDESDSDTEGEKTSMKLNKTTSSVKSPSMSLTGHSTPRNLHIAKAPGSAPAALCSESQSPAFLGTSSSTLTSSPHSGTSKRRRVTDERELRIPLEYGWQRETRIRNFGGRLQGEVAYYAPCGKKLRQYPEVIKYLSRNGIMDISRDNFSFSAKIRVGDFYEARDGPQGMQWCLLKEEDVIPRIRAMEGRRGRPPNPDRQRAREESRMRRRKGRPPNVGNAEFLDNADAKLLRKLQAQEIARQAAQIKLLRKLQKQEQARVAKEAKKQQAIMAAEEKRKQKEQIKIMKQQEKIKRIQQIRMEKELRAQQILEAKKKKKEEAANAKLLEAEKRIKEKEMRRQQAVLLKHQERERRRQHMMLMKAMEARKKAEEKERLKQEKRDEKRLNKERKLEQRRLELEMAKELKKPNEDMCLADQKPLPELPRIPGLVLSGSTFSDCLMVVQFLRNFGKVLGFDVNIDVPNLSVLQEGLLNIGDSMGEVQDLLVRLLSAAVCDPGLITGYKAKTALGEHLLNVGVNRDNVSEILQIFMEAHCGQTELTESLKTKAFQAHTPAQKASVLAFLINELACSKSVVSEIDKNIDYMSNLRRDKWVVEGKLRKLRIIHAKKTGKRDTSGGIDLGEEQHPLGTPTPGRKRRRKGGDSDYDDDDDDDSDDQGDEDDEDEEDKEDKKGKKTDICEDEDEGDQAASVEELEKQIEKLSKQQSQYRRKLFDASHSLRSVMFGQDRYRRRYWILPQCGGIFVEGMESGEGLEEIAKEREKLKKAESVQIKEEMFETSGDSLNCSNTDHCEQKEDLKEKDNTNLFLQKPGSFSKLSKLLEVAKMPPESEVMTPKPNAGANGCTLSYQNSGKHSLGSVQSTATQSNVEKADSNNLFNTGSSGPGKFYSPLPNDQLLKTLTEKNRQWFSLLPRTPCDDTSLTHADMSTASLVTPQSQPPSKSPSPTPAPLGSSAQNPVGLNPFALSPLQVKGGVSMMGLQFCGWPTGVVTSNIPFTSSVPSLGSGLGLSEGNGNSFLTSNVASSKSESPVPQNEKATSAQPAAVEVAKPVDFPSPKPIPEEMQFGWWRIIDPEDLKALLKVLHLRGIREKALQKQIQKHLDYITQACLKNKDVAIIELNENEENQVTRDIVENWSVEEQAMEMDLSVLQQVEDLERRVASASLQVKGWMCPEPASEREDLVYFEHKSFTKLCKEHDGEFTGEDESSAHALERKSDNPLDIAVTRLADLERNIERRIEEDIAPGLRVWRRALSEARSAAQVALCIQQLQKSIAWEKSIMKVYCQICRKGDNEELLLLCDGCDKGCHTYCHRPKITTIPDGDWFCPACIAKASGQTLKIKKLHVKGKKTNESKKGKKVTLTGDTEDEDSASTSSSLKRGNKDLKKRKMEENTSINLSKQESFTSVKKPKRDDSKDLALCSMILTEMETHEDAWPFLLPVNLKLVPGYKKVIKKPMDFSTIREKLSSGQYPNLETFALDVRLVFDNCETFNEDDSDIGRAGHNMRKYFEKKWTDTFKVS
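AlphaScreen displacement: compounds (up to 110uM) incubated 30 min at room temperature with a preformed 50 nM BAZ2B/50 nM biotinylated H3K14Ac peptide complex in PBS pH 7.4 with Tween-20. Donor and acceptor beads at 10 ug/mL final added, 20 min light-protected before reading.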
Numbers stand for hits; i = inactive; ? = inconclusive; nt = no result shown; [ ] = another dose, or the depositor's remark. The list is not random: actives were taken first. Their share in the collection is about 6.9%. Calls come from the whole dose curve; as a rule, active = well fitted curve in the direction sought with a large enough effect; inconclusive = small, poorly fitted or top-dose-only effect, or another doubt; inactive = no such curve, though single readings can be large; an effect the other way counts as inactive or inconclusive.

SMILES	L3MBTL1 inh	VDR inhibitor	PLK1 PBD inh	JMJD2A Tudor	HP1b chromo inh	BAZ2B inh
CC(=O)N1C(=O)/C(=C2\SC(=S)N(c3c(C)n(C)n(-c4ccccc4)c3=O)C2=O)c2ccccc21	i	?	i	i	?	i
CCN(CC)CCC=C(c1cccs1)c1cccs1	nt	i	?	0.891µM	?	nt
O=C(O)c1ccc2c(c1Nc1ccccc1)C(=O)c1ccccc1C2=O	i	i	i	50µM	40µM	?
CC(=O)N1CCN(c2ccc(NCc3ccc4c(c3)OCO4)cc2)CC1	i	?	i	?	i	?
CN(C)c1ccc(C=c2c3ccccc3n3c2c2ccccc2[n+]3C)cc1	nt	i	24µM	16µM	13µM	nt
CCOC(=O)c1cnc(Cc2ccccc2)[nH]c1=O	i[2.29 µM]	i	i	i	i	i
CC(C)NC(=S)NC(=O)c1ccc(-c2ccccc2)cc1	i	i	i	i	i	i
O=C1c2ccccc2C(Nc2ccc(F)c(Cl)c2)N1Cc1ccco1 (stereo unspecified)	i	89.1µM	i	i	i	?
Cc1ccccc1-c1csc(N)n1	nt	i	?	i	i	nt
O=C(O)c1ccc(/C=N/N2CCN(Cc3ccc(Cl)cc3)CC2)cc1	i	i	i	i	i	i
CCOc1cc(C=O)cc(N=Nc2cccc([N+](=O)[O-])c2)c1O	i	i	i	?	?	25µM
O=C(NCCNC(=O)c1ccco1)c1ccc(F)cc1	i	i	i	i	i	i
Cc1ccc(-c2nnc(Nc3ccc(O)cc3)c3ccccc23)cc1S(=O)(=O)NCC1CCCO1 (stereo unspecified)	nt	i	nt	i	i	?
N#Cc1c(NC(=O)CS(=O)(=O)c2ccc(Cl)cc2)sc2c1CCCCC2	nt	i	nt	i	i	i
CC1CCN(C(=S)c2ccc([N+](=O)[O-])cc2)CC1	i	?	24µM	i	?	?
O=C(O)c1ccc(-c2ccc(-c3ccccc3)cc2)o1	nt	89µM	nt	nt	nt	nt
O=C(NCc1ccc(Cl)cc1)C(=O)NCC(c1cccnc1)N1CCN(c2ccccc2)CC1 (stereo unspecified)	nt	i	nt	i	i	i
CCOC(=O)c1ccc2c(c1)N(CC(=O)Nc1ccc(CC)cc1)C(=O)c1ccccc1S2	nt	i	nt	i	i	i
CCCOC(=O)c1cc(-c2ccc(/C=C3/C(=O)N(C)C(=O)C(C#N)=C3C)o2)ccc1Cl	nt	50.1µM	18.9µM	56.2µM	?	nt
CCc1nc2c(OCC3CCCCC3)cccn2c1N(C)C(=O)c1ccc(C)cc1	nt	nt	i	nt	nt	nt
Cc1ccc2nc(N(CCCN(C)C)C(=O)c3ccc(S(=O)(=O)N(C)C)cc3)sc2c1	i	i	i	i	i	i
COc1cc(CNc2ccc3c(c2)CCC3)cc(OC)c1O	i	i	?	4µM	32µM	40µM
O=C(c1ccco1)N1CCC2(CC1)CCN(c1ccncc1)CC2	nt	i	nt	nt	nt	nt
Cc1cccc(C(=O)Nc2cccc(C(=O)N3CCOCC3)c2)c1	nt	i	i	i	i	i
CN(Cc1ccccc1)C(=O)COC(=O)CCC(=O)c1ccc(Cl)cc1	i	i	i	i	i	nt
SMILES	L3MBTL1 inh	VDR inhibitor	PLK1 PBD inh	JMJD2A Tudor	HP1b chromo inh	BAZ2B inh
Cc1cc(C)c(NS(=O)(=O)c2cccc3cccnc23)c(C)c1	nt	i	i	i	i	i
C=CCN1C(=O)/C(=C/c2ccc(O)cc2)S/C1=N/c1nccs1	i	i	i	i	i	i
O=C1/C(=C\c2cc([N+](=O)[O-])ccc2O)SC(=S)N1Cc1ccc(Cl)cc1	nt	?	i	35µM	i	25µM
Cc1ccc(NC(=O)c2oc3ccc(S(=O)(=O)N4CCCCCC4)cc3c2C)c(C)c1	nt	i	nt	i	i	i
O=C(COC(=O)C1CCN(S(=O)(=O)c2cc([N+](=O)[O-])ccc2Cl)CC1)Nc1ncc(Cl)cc1Cl	i	i	?	25µM	?	32µM
COCc1n[nH]c(=S)n1-c1ccccc1	nt	i	i	39.8µM	i	i
Cn1c(SCC(=O)NC2CC2)nnc1-c1ccco1	i	i	i	i	i	i
CN(C)CCCNc1cc(N2CCN(C3CCCCC3)CC2)c2noc3c2c1C(=O)c1ccccc1-3	nt	i	nt	35µM	?	20µM
O=[N+]([O-])c1cccc(S(=O)(=O)N2CCN(S(=O)(=O)c3ccc4c(c3)OCCO4)CC2)c1	nt	nt	nt	i	nt	nt
CCOC(=O)c1cc2c(=O)n3ccccc3nc2n(Cc2ccco2)c1=NC(=O)c1cccc(Br)c1	nt	i	nt	i	i	50µM
O=C(O)CC1S/C(=N/N=C/C=C/c2ccccc2)NC1=O (stereo unspecified)	i	i	i	79.4µM	i	79.4µM
O=C(Cc1ccccc1)N(Cc1cccnc1)c1nc2c(Cl)cccc2s1	nt	i	nt	i	i	?
CCOC(=O)c1c2c3c(cccc3[nH]c1=O)C(=O)c1ccccc1-2	i	i	i	i	i	i
O=[N+]([O-])c1ccc(C=NNc2ccccc2)cc1	nt	i	i	25µM	?	nt
CCCc1c(C)[nH]c2ccc(C(=O)O)cc2c1=S	nt	i	13µM	i[11.4 µM]	?	?
C=CCN(CC=C)CCOc1cccc2ccccc12	i	i	i	20µM	?	50µM
CCCN(CCO)Cc1cccc(Cl)c1	i	i	i	3.5µM	?	?
O=C(NCc1cccnc1)/C(=C/c1ccc(-c2ccc(Cl)cc2)o1)S(=O)(=O)c1ccccc1	i	22.4µM	?	?	i	?
COCCn1c(=O)c(C)nc2cnc(N3CCOCC3)nc21	nt	i	nt	nt	nt	nt
Cc1ccc(/C=C/C(=O)Nc2ccc(S(=O)(=O)Nc3onc(C)c3C)cc2)cc1	nt	i	38µM	i	i	i
COC(=O)c1ccccc1NC(=O)c1noc2c1CSc1ccccc1-2	nt	i	nt	i	i	i
COC(=O)C1=C(C)NC(=O)NC1c1ccc(OC)c(OC)c1 (stereo unspecified)	nt	nt	i	nt	nt	nt
Cc1onc(-c2ccccc2Cl)c1C(=O)Oc1cc(N)n(S(=O)(=O)c2ccc(F)cc2)n1	i	i	i	i	i	i
Cc1ccc(C)c(Nc2nn3c(=O)c4ccc(C(=O)N(C)Cc5ccccc5)cc4nc3s2)c1	nt	i	nt	i	i	i
COc1ccc(NC(=O)/C(Cl)=C(/Cl)S(=O)Cc2ccccc2Cl)cn1 (stereo unspecified)	i	?	1.5µM	i	i	i
O=C(CNC1CCCC1)Nc1ccc(N2CCCCCC2)cc1	i	i	i	2.8µM	40µM	22µM
COc1cc(/C=C2/C(=N)N3N=C(CC(=O)N4CCOCC4)SC3=NC2=O)ccc1OCc1ccc(F)cc1	nt	i	?	4.5µM	i	i
Cc1cc(=O)[nH]c(N/N=C/c2cc(C)n(-c3ccccc3)c2C)n1	?	i	i	?	i	i
Cc1ccc(N=Cc2sc(O)c3ccccc23)c(C)c1	i	i	i	i	i	i
